In publication PMC7862700, “An all-to-all approach to the identification of sequence-specific readers for epigenetic DNA modifications on cytosine”:

Experiments:
Assay in all cases: DAPPL (digital affinity profiling via proximity ligation, sequencing); 10 mM Tris-HCl pH 7.5, 50 mM NaCl, 1 mM DTT, 4% glycerol, room temperature, 30 min; GST-TFs on glutathione beads, 16-mer random dsDNA library, 0.1% formaldehyde crosslink after washing; high values mean tight binding
Details in all cases: protein: recombinant; tags: N-terminal GST; dsDNA, one strand shown
ELK1 = target: T1, ELK1 (Homo sapiens, UniProt P19419 1-428)
T1 sequence: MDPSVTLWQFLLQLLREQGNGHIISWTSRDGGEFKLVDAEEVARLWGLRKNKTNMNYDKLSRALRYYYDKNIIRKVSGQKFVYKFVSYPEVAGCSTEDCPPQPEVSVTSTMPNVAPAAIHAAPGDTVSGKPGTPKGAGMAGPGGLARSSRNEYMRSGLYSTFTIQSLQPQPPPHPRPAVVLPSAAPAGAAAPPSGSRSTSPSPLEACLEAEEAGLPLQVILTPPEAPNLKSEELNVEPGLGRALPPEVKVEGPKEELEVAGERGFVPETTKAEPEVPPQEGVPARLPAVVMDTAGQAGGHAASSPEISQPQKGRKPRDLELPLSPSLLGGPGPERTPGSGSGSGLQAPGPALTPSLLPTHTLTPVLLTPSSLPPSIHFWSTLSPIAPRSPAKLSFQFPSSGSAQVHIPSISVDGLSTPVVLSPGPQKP
How it was run: (§1)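 Pools were built from human transcription factors expressed in yeast as GST fusions, captured on glutathione beads and DNA-barcoded, along with a tag-only sample. Incubation with 200 nmole of a 16-mer random double-stranded DNA library lasted 30 min at room temperature in Tris/NaCl/DTT/glycerol buffer, and was followed by washing, 0.1% formaldehyde crosslinking, proximity ligation, PCR amplification and Illumina NextSeq500 sequencing. Binding signal is the quotient of each hexamer's read frequency for a factor and its frequency for the tag-only sample.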

GABPA = target: T2, GABPA (Homo sapiens, UniProt Q06546 1-454)
T2 sequence: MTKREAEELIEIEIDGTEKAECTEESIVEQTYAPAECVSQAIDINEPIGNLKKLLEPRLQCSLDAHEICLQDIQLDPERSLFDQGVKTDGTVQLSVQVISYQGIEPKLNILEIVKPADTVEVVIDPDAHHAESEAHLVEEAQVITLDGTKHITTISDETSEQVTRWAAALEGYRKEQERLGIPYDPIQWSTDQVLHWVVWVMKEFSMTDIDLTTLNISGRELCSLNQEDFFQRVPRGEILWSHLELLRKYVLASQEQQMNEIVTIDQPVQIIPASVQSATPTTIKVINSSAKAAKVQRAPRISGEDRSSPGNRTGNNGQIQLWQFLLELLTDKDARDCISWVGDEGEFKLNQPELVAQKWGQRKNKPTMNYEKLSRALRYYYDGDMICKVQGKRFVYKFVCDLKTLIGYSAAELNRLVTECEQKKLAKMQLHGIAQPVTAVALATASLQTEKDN
How it was run: as §1

ELF1 = ELF1 (Homo sapiens, UniProt P32519 1-619)
Sequence of ELF1 (P32519 whole entry): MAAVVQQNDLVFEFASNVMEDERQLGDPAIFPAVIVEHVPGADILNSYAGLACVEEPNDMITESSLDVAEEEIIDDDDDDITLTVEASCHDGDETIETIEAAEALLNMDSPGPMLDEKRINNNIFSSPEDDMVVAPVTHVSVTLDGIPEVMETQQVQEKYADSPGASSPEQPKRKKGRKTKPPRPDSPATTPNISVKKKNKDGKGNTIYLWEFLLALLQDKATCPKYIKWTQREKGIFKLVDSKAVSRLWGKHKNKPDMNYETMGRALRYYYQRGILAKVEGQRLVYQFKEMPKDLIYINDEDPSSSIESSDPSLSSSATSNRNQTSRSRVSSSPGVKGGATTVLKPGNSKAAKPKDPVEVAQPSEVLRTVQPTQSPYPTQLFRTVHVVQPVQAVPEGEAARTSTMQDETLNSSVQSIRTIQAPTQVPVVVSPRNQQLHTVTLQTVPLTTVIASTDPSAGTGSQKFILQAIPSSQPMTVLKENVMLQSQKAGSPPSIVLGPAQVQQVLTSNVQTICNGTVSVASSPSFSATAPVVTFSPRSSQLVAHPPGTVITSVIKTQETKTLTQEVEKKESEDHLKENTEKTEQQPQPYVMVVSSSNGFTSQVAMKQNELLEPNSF
How it was run: as §1

SPIB = SPIB (Homo sapiens, UniProt Q01892 1-262)
Sequence of SPIB (Q01892 whole entry): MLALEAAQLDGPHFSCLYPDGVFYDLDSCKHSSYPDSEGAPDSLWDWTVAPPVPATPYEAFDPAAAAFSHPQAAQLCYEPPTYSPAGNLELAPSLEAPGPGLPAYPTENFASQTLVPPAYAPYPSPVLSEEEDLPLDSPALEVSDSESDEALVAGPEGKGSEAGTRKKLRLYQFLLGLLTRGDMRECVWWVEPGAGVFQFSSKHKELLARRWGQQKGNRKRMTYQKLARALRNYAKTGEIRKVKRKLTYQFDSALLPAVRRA
How it was run: as §1

ELK3 = target: T3, ELK3 (Homo sapiens, UniProt P41970 1-407)
T3 sequence: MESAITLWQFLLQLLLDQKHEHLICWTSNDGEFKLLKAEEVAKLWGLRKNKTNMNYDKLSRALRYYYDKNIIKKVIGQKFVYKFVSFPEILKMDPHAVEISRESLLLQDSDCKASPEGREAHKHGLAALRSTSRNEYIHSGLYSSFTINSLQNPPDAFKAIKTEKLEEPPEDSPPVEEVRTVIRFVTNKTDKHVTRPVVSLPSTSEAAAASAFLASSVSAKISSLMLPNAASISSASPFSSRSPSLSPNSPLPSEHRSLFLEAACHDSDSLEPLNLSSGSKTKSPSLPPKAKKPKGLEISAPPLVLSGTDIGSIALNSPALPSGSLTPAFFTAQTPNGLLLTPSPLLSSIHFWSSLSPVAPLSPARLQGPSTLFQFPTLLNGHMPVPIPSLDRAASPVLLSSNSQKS
How it was run: as §1

SPIC = target: T4, SPIC (Homo sapiens, UniProt Q8N5J4 1-248)
T4 sequence: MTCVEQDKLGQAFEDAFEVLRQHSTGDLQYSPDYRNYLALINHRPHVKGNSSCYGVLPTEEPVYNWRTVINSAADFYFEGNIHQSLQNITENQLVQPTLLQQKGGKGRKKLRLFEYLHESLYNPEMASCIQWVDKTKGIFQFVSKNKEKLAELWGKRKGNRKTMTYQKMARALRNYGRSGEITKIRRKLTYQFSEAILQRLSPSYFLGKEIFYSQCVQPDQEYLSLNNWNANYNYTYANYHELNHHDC
How it was run: as §1

ELK4 = target: T5, ELK4 (Homo sapiens, UniProt P28324-2 1-405)
T5 sequence: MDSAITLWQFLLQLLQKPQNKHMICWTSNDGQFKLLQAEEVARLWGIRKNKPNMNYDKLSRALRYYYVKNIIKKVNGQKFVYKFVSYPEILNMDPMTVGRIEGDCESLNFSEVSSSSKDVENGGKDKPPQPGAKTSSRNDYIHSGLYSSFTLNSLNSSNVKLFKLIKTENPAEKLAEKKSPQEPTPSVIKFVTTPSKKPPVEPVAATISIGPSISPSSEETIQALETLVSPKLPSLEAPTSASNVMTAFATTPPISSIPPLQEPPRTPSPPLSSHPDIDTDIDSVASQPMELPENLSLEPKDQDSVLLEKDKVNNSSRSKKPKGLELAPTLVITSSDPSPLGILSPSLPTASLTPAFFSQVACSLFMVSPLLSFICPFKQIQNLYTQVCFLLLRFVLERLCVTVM
How it was run: as §1

ERF = target: T6, ERF (Homo sapiens, UniProt P50548 1-548)
T6 sequence: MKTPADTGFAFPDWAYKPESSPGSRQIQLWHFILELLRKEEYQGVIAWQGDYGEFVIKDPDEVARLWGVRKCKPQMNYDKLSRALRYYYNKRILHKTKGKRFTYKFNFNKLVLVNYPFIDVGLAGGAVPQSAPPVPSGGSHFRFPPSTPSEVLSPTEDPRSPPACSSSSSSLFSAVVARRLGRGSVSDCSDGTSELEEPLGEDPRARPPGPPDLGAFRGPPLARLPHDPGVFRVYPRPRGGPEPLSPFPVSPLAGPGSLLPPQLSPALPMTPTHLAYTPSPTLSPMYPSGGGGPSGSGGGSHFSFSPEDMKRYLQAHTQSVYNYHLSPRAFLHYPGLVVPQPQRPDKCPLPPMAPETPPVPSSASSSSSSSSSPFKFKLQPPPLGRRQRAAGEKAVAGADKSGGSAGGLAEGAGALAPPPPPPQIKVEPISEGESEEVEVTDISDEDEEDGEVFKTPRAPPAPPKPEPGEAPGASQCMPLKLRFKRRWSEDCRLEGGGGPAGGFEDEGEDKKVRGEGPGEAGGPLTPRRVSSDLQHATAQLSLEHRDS
How it was run: as §1

ETV3L = target: T7, ETV3L (Homo sapiens, UniProt Q6ZN32 1-361)
T7 sequence: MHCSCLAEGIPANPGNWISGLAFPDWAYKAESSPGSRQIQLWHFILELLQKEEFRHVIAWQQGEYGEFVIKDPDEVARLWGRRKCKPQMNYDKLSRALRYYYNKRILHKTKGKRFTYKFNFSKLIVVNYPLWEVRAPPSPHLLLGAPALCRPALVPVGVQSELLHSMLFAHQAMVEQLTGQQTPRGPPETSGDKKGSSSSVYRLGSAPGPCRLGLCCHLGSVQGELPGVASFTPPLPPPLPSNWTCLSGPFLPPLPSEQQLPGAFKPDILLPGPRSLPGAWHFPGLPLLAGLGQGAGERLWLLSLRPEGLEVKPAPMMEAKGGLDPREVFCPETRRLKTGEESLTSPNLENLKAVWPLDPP
How it was run: as §1

ETS2 = target: T8, ETS2 (Homo sapiens, UniProt P15036 1-469)
T8 sequence: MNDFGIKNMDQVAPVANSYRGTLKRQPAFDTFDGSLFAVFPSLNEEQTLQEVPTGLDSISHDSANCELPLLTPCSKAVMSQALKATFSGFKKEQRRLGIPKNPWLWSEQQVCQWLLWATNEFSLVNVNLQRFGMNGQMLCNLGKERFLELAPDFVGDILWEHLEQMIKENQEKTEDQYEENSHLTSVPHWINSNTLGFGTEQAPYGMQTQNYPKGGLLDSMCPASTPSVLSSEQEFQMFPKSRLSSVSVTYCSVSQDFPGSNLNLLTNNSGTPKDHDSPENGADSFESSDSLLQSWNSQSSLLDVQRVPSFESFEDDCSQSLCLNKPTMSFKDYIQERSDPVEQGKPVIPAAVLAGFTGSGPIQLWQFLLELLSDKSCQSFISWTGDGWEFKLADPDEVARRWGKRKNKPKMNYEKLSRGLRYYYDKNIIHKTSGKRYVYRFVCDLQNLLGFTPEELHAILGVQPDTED
How it was run: as §1

SPDEF = target: T9, SPDEF (Homo sapiens, UniProt O95238 1-335)
T9 sequence: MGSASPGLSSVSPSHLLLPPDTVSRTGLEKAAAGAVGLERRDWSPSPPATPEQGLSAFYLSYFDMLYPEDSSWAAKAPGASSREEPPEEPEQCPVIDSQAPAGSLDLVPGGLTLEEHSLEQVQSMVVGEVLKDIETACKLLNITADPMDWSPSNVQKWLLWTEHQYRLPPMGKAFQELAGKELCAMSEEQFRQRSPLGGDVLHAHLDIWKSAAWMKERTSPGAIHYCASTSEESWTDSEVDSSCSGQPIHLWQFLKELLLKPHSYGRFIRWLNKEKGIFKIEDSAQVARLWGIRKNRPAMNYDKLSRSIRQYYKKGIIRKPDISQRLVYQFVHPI
How it was run: as §1

GTATTG
binding signal (ELK1): 1.01 fold enrichment (6-mer frequency, TF over GST control)
binding signal (GABPA): 1.04 fold enrichment (6-mer frequency, TF over GST control)
binding signal (ELF1): 1.04 fold enrichment (6-mer frequency, TF over GST control)
binding signal (SPIB): 1.1 fold enrichment (6-mer frequency, TF over GST control)
binding signal (ELK3): 1.08 fold enrichment (6-mer frequency, TF over GST control)
binding signal (SPIC): 1.11 fold enrichment (6-mer frequency, TF over GST control)
binding signal (ELK4): 1.05 fold enrichment (6-mer frequency, TF over GST control)
binding signal (ERF): 1 fold enrichment (6-mer frequency, TF over GST control)
binding signal (ETV3L): 1.01 fold enrichment (6-mer frequency, TF over GST control)
binding signal (ETS2): 1 fold enrichment (6-mer frequency, TF over GST control)
binding signal (SPDEF): 1 fold enrichment (6-mer frequency, TF over GST control)
